# The list is not random: actives were taken first. Their share in the collection is about 2.9%.
# EP2 modulator = EP2 receptor (human) modulation; P43116; EP2-expressing cells, cAMP HTRF FRET, PGE2 co-stimulation; hit rate 0.83% among 260,000; induction, % at 25 µM;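 active = compounds whose cAMP rise, as percent of the full-agonist control response, exceeds 60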;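 also: rat C6 glioma line stably carrying human EP2 under a CMV promoter; the protocol text gives 20 µM as final concentration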
# Target sequence (P43116 whole entry, looked up): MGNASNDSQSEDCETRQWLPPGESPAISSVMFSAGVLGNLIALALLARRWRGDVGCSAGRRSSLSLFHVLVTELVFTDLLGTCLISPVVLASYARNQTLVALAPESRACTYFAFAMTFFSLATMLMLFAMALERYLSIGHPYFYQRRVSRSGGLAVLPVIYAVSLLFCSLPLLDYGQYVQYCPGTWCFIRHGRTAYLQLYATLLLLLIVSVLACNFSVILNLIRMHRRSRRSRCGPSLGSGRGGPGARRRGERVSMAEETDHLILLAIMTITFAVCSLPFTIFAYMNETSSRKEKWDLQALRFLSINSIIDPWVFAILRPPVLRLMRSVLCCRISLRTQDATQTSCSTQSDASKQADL
# Rev-erbA mod = Rev-erb alpha (human) modulation; Rev-erbα–FITC-DNA binding, fluorescence polarization, 90 min; activity, % at 10 µM; hit rate 0.79% among 370,000; AID 1259318;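 active = activity above about 14%, limit read from the data; passing the limit was not always enough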
# PGE2 EP2 inh = EP2 receptor (human) inhibition; C6 glioma cells expressing human EP2, cAMP TR-FRET; cells stimulated with saturating PGE2; AID 1422; P43116; inhibition, % at 25 µM; hit rate 0.52% among 260,000;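 active = percent inhibition above 40 after rounding to a whole number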;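 also: rat C6 glioma host cells with rolipram phosphodiesterase inhibitor present; the protocol text gives 20 µM as final concentration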
# SKN-1 block = C. elegans SKN-1 inhibition; C. elegans VP596 Pgst-4::GFP/RFP ratio, acrylamide-induced, 24 h; inhibition, % at 21.8 µM; hit rate 0.49% among 360,000; AID 624304;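 active = interference check ratio from 0.5 to 1.5 plus GFP to RFP signal ratio inhibition reaching or exceeding a fixed threshold, cut at about 30% in these data, passing the limit was not always enough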
# RAM network inh = inhibitors of the yeast RAM network | hit rate 1.8% among 190,000 | S. cerevisiae dse1pr::URA3 reporter, 5-FOA growth OD615, 2 d; analog-sensitive cbk1-as2 kinase mutant strain | AID 868 | inhibition, % at 50 µM;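 active = inhibition above a set limit, 3 SD over mean compound inhibition, cut at about 8.4% in these data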;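 also: inhibition rescues growth on 5-FOA so higher OD means more RAM inhibition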
# PG9 Ab binder = PG9 antibody binding by small molecule; TR-FRET gp120-PG9 antibody binding; inhibition, % at 6.7 µM; hit rate 0.43% among 360,000; in the data active = inhibition above about 8.5%
# EP2 confirm = EP2 receptor cAMP induction, counter-screens negative; calls only at 20 µM (by protocol); C6 glioma EP2 cells, cAMP HTRF induction; plus low (about EC15) PGE2 agonist; shares compounds with EP2 modulator; hit rate 47% among 1,300;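 active = cAMP induction above 50% in the main assay while under 30% in all four parallel counter assays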;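 also: rat C6 glioma cells stably expressing human EP2 receptor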
# Hits are given with their value; . = inactive; / = no result shown; + = active, no number.
SMILES,EP2 modulator,Rev-erbA mod,PGE2 EP2 inh,SKN-1 block,RAM network inh,PG9 Ab binder,EP2 confirm
CCC(CN1CCC(C)CC1)NC(=O)Cc1csc(-c2ccccn2)n1 (stereo not drawn),.,/,.,/,/,/,/
O=C1C2C3c4ccccc4C(c4ccccc43)[C@@H]2c2nc3ccccc3n21 (stereo partly drawn),75.2,.,.,.,.,.,+
Cc1ccccc1/C=C/c1nc2ccccc2c(=O)n1CCc1ccccc1,70.6,.,.,.,.,.,+
O=C1N2c3ccccc3CCc3cccc(c32)C1(O)C(F)(F)F (stereo not drawn),78.9,.,.,.,.,.,.
CCOc1cc(/C=N/NC(N)=O)ccc1OC(=O)c1ccc(C)cc1,66,/,/,/,.,/,.
CCOc1cccc(CNc2ccc(O)cc2)c1OCc1ccc(Cl)cc1,77.4,.,.,.,.,.,+
O=C1c2cccc(O)c2C(=O)c2c(O)cccc21,.,.,.,/,.,/,/
FC(F)(F)c1nnc(-c2ccccc2)nc1Sc1ccccc1,74.9,.,.,.,.,.,.
CCCCCCn1c(COc2ccccc2F)nnc1SCC(=O)N1c2ccccc2NC(=O)C1(C)C,64.3,.,.,.,.,.,.
c1ccc(CCc2ccccc2-c2nc(-c3ccccn3)no2)cc1,101.2,.,.,.,.,.,+
CCOC(=O)c1c(NC(=O)c2ccncc2)sc(C)c1C,74.2,.,.,.,.,.,+
N#CCCN1CCN(C(=O)Nc2ccc(F)cc2)CC1,.,/,.,/,/,/,/
c1ccc(-c2ccccc2-c2nc(-c3cccnc3)no2)cc1,72.3,.,.,.,.,.,+
O=S(=O)([O-])CCc1cccc[n+]1CC(O)COc1ccccc1Cl (stereo not drawn),.,/,.,/,/,/,/
C=CCSc1nc2ccccc2c(=O)n1Cc1ccco1,70,/,.,/,/,/,.
CCOc1ccc(C2NC(=O)C(O)=C2C(=O)c2ccco2)cc1 (stereo not drawn),.,/,.,/,/,/,/
COc1ccc(N2C(=O)N(Cc3ccc(C)cc3)c3ccccc3S2(=O)=O)cc1,78.7,.,.,.,.,.,+
COc1ccc(C)cc1-n1c(=O)c2ccccc2c2ccccc2c1=O,74.4,.,.,.,.,.,.
COCCN(Cc1cc2cc(C)ccc2n2nnnc12)C(=S)Nc1ccc(OC)cc1,.,.,.,.,/,.,/
C[N+]1(Cc2cc3ccccc3c3c2COC3)CCCCC1,.,/,.,/,/,/,/
CCN(CC)CCNc1ncnc2c1sc1nc(N3CCCC3)c3c(c12)CC(C)(C)OC3,.,.,.,.,.,.,/
C[C@@H](NC(=O)c1nc[nH]c1C(=O)N[C@@H](Cc1ccccc1)C(=O)OCc1ccccc1)c1ccccc1,.,.,.,.,.,.,/
O=C1CCS(=O)(=O)CC1,.,/,.,/,/,/,/
COc1ccccc1CNC(=O)C1(c2ccc(Cl)cc2)CC1,68.6,.,.,.,.,.,.
CCCc1cc(=O)[nH]c(SCC(=O)N2CCC(C(=O)OCC)CC2)n1,68,.,.,.,.,.,.
SMILES,EP2 modulator,Rev-erbA mod,PGE2 EP2 inh,SKN-1 block,RAM network inh,PG9 Ab binder,EP2 confirm
C=CCN1C(=O)/C(=C/c2ccc(O)c(OC)c2)S/C1=N/c1nccs1,69.8,.,.,.,.,.,+
CCOC(=O)c1cccc(NC(=O)COc2ccc([N+](=O)[O-])cc2)c1,.,.,.,.,.,.,/
Cc1ccsc1CN(CCCN1CCOCC1)Cc1ccc2ccccc2n1,.,/,.,/,/,/,/
O=[N+]([O-])c1cccc(/C=C/c2nc3ccc([N+](=O)[O-])cc3[nH]2)c1,.,.,44,.,.,.,/
COc1ccc(OCc2nnc(SCC(N)=O)n2-c2ccccc2OC)cc1,.,.,.,.,.,.,/
N#CCSc1nc2ccccc2c(=O)n1C1CCCCC1,71,.,.,.,.,.,+
CN=C1CC(SC)=C1c1ccc(C)cc1,72.5,.,56.3,.,.,.,+
CN(C)CCOC(=O)c1cccs1,.,/,.,/,/,/,/
CCC(C)C(=O)Nc1nnc(Cc2ccc(OC)c(OC)c2)s1 (stereo not drawn),.,/,.,/,/,/,/
Cc1cc(C)c2cc(CN(Cc3cccnc3)C(=O)Nc3ccccc3Cl)c(=O)[nH]c2c1,.,/,.,/,/,/,/
CN(c1ccccc1N(C)S(=O)(=O)c1ccccc1)S(=O)(=O)c1ccccc1,/,.,/,.,/,.,/
NCCc1c(-c2ccccc2)n(-c2ccccc2)c2ccccc12,72,.,.,.,.,.,+
O=C(Nc1ccc2c(c1)OCO2)c1cccc2c1C(=O)N(C1CCCCC1)C2,71.1,.,.,.,.,.,+
Cc1csc(NC(=O)C(Cc2ccccc2)n2cccc2)n1 (stereo not drawn),.,.,.,.,.,.,/
CCc1ccc2[nH]c(=O)c(CN(CC3CCCO3)C(=S)NCCc3ccccc3)cc2c1 (stereo not drawn),.,/,.,/,/,/,/
CCOc1ccccc1NC1c2ccccc2C(=O)N1c1ccc(C)cn1 (stereo not drawn),80.7,.,.,.,.,.,.
COC(=O)C(C(=O)OC)c1ccccc1NS(=O)(=O)c1ccc(C)cc1,/,.,/,.,/,.,/
Cc1ccccc1Nc1cccc2nonc12,66.5,.,.,.,.,.,+
Cc1ccc(NC(=O)CSc2nnc3n2C(C)(C)Cc2ccccc2-3)cc1,.,/,.,/,/,/,/
COC(=O)c1ccc(C)c(NC(=O)CN2C(=O)c3cccc4cccc2c34)c1,.,/,.,/,/,/,/
O=c1c(Cl)c(N2CCCCC2)cnn1-c1nc2ccccc2[nH]1,.,.,.,.,.,.,/
COC(=O)c1cccc(Cn2ccc3ccc(-c4ccc5ccn(C(=O)c6ccccc6)c5c4)cc32)c1,/,.,/,/,/,/,/
CCNC(=O)c1c(NC(=O)c2cccs2)sc2c1CCCC2,.,/,.,/,/,/,/
c1ccc(-c2noc(-c3cccc4ccccc34)n2)cc1,68.6,.,.,37.0,.,.,.
CSc1ccccc1NC(=O)COc1ccc(Cl)cc1C,66.5,.,.,.,.,.,+
CC1(c2ccccc2)CC(C)(C)N(C(=O)C2CCCO2)c2ccccc21 (stereo not drawn),68.9,.,.,.,.,.,+

# Screening data (PubChem BioAssay)
